Rows were chosen to be rich in hits. Some 21% of all compounds tested hit in one or more screens of this group.
Shiga inhibitor: Shiga toxin inhibition | Vero cells, Shiga toxin protein synthesis inhibition reporter | inhibition, % at 38.7 µM | 9.2% of 290,000 active | AID 2315; in the data active = inhibition mostly above about 28%, no sharp cut-off; inactive = mostly below about 43%; also: 0% is about no effect
NS1 inh: inhibitors of influenza NS1 protein function; Potency, µM (doses to about 46.1 µM), for inactives: top-dose activity, positive = more growth; 0.4% of 270,000 active; calls by dose curve; also: potency is read from the fitted curve at half-maximal effect; actives are rising curves; nearly all actives have a fitted effect of over 50% in size
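Read-out: OD600 growth recovery of NS1-expressing budding yeast. Cells grown overnight at 30C in -URA glucose medium, washed, resuspended and diluted 1:100 in 2% galactose assay medium, pH 6.0. Same strain lacking NS1 served as positive control.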
SARS PLpro yeast: SARS-CoV PLP inhibition in yeast; AID 485353; S. cerevisiae expressing SARS-CoV PLpro, growth rescue; 0.19% of 330,000 active; Potency, µM (highest dose often 32.9 µM), inactives show at the top dose activity, positive = growth rescue, most hits filed as activators; calls by dose curve; also: potency is read from the fitted curve at half-maximal effect; 0% is about no effect; nearly all actives have a fitted effect of over 55% in size
Cycloheximide cs: affects cycloheximide protein synthesis inhibition readout, counter-screen; cell reporter, cycloheximide protein synthesis inhibition counterscreen; max response, %; 12% of 300,000 active; AID 2314; in the data active = max response mostly above about 13%, no sharp cut-off; inactive = mostly below about 14%; also: read at 38.3 µM for the half of the compounds with a filed dose; 0% is about no effect
Pf growth 96h: inhibits malaria parasite growth, 96 h; AID 504834; 6.9% of 320,000 active; Potency, µM (highest dose often 28.7 µM), without a hit: top-dose activity change, negative = inhibition, most hits filed as inhibitors; P. falciparum luciferase reporter growth, 96 h; also: potency is read from the fitted curve at half-maximal effect; % is scaled to controls: 0 for no effect and ±100 for the full control effect
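Plates of compound plus infected erythrocytes (2% hematocrit, 0.05% parasitemia final) incubate 96 hours, 37 C, 5% CO2. Detection reagent added; reduced luminescence from the parasites' luciferase reporter flags inhibition.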
Pf growth 48h: P. falciparum growth inhibition at 48 hours (one generation) | P. falciparum luciferase growth in erythrocytes, 48 h | Potency, µM (series often up to 28.7 µM), for inactives: top-dose activity change, negative = inhibition, actives largely listed as inhibitors | 5.9% of 310,000 active; also: potency is read from the fitted curve at half-maximal effect; % is scaled to controls: 0 for no effect and ±100 for the full control effect
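Read-out is firefly luciferase luminescence from an integrated reporter in P. falciparum, so falling signal marks reduced parasite growth. Infected erythrocytes were at 2% hematocrit and 0.1% parasitemia (final) in Albumax-supplemented RPMI 1640.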
Starred values were filed as active, the others as inactive; u = inconclusive; x = not tested or not shown; [ ] = dose if it differs, or a comment. Unless noted, calls follow the shape of the dose curve; as a rule, active = well fitted inhibition curve with a large enough effect; inconclusive = small, poorly fitted or top-dose-only effect, or another doubt; inactive = no such curve, though single readings can be large or run the other way.

SMILES	Shiga inhibitor	NS1 inh	SARS PLpro yeast	Cycloheximide cs	Pf growth 96h	Pf growth 48h
CCn1c(=O)cc(OCC(=O)Nc2nc(C)cs2)c2ccccc21	-1	u	-2%	-1	2.1µM*	6%
S=C(Nc1ccccc1Cl)N(CCN1CCCCC1)Cc1ccco1	-10	7%	4%	-3	0%	-3%
N#Cc1cccc(NC(=O)CSc2ccccc2)c1	3	-1%	-8%	9.1*	-21%	39%
COc1cc(C(=O)Oc2cccnc2)cc(OC)c1OC	-13	-14%	-6%	7	-15%	-11%
Nc1nc(N)nc(-c2cccc(Cl)c2)n1	x	x	1%	x	u	71%
CCCCCCCNC(=O)C1(CC2CC(c3cccc(Br)c3)=NO2)CCN(C(=O)C2(C)CC2)CC1 (stereo not given)	x	x	5%	x	u	u
COc1ccc(C(=O)N2CCc3ccc(NC(=O)c4ccccn4)cc3C2)cc1F	56*	-32%	-17%	42*	-11%	u
Cc1ccccc1Cn1nnc(-c2ccc(F)cc2)n1	30*	-3%	-3%	19*	37%	6%
CCOc1ccc2c(c1)c(N=Nc1cccc(C(=O)O)c1)c(O)n2C	62*	6%	1%	58*	u	95%
CC(c1ccccc1)n1c(-c2ccc(C(C)(C)C)cc2)n[nH]c1=S (stereo not given)	20	-50%	3%	2	4.7µM*	20%
COc1cc2nc(CN3CCN(S(=O)(=O)c4c(F)cccc4F)CC3)[nH]c(=O)c2cc1OC	x	x	6%	x	u	10µM*
CCCc1nc2ccccc2n1Cc1ccccc1OC	-8	x	3%	9	1%	u
O=C(Nc1ccc(N2CCOCC2)cc1)c1cc2c(s1)CCCCC2	44	0%	-1%	12	u	u
O=C(C1CCC(CNc2nc(=S)[nH]c3ccccc23)CC1)N1CCN(c2ccc(F)cc2)CC1 (stereo not given)	-14	x	0%	12	-21%	u
O=C(CCc1ccccc1)Nc1ccc(S(=O)(=O)N2CCOCC2)cc1	-13	-1%	1%	2	9%	u
Cn1nc(C(=O)NC2CCCCC2)c2c1-c1ccccc1S(=O)(=O)C2	-10	16%	2%	-8	18%	3%
CC[C@H](C)[C@H](NC(=O)CNC(=O)[C@H](CCCNC(=N)N)NC(=O)[C@H](CO)NC(=O)[C@H](C)NC(=O)[C@H](Cc1ccc(O)cc1)NC(=O)[C@H](Cc1c[nH]c2ccccc12)NC(=O)[C@H](C)NC(=O)[C@@H]1CCCN1C(=O)[C@H](CC(N)=O)NC(=O)[C@@H](NC(=O)[C@H](CC(=O)O)NC(=O)[C@@H]1CCCN1C(=O)[C@@H](N)[C@@H](C)O)[C@@H](C)CC)C(=O)N[C@@H](CCCNC(=N)N)C(=O)N1CCC[C@H]1C(=O)N[C@H](C(=O)NCC(=O)N[C@@H](CCCNC(=N)N)C(=O)N[C@@H](Cc1ccccc1)C(N)=O)C(C)C	-10	x	x	-6	x	x
COc1ccc(-c2n[nH]c(=S)n2-c2ccc(Br)cc2)cc1OC	-9	-4%	-12%	1	6%	4%
COc1ccc(/C=C2\SC(=S)N(CCC(=O)Nc3cccc(O)c3)C2=O)cc1	62*	20%	6%	39*	-9%	38%
Cn1nc(C(C)(C)C)cc1C(=O)NNC(=O)c1ccccc1Cl	-5	1%	0%	1	3%	40%
CSc1ccccc1C(=O)Nc1ccc2c(c1)OCO2	26*	-10%	-1%	23*	u	24%
CC(NC(=O)c1cc(-c2ccccn2)nc2ccc(Cl)cc12)C1CCCO1 (stereo not given)	-31	0%	-2%	9	u	-7%
CCOC(=O)N1CCN(C(=O)c2cccc(S(=O)(=O)Nc3ccc(Br)cc3)c2)CC1	x	x	-1%	x	u	u
Cc1cccc(Nc2c([N+](=O)[O-])cc(C(=O)N3CC(=O)Nc4ccccc43)cc2[N+](=O)[O-])c1	-6	x	0%	-1	u	9.3µM*
COc1ccc(C(C(=O)NC2CCCC2)N(C(=O)c2ccoc2C)c2cc(C)cc(C)c2)cc1 (stereo not given)	-14	-15%	1%	1	u	-5%
SMILES	Shiga inhibitor	NS1 inh	SARS PLpro yeast	Cycloheximide cs	Pf growth 96h	Pf growth 48h
Cc1ccc(Cl)cc1N1CCN(Cc2nc3ccsc3c(=O)[nH]2)CC1	2	-17%	-1%	-7	u	x
CCN(CC)CC(C)OC(=O)COc1ccc(OC)cc1 (stereo not given)	-5	18%	-8%	-3	-23%	4%
c1ccc(Nc2nc(N3CCCCC3)nc(N3CCCCC3)n2)cc1	-19	-47%	-2%	-2	9.3µM*	x
CSCCn1c(C(C)(C)C)cc(C(=O)O)c1C	38	-1%	0%	5	8.3µM*	-5%
COc1cccc(CSCC(=O)O)c1	x	4%	x	x	x	x
COc1ccc(OC(=O)c2cccc([N+](=O)[O-])c2)c(C(=O)/C=C/c2cccs2)c1	17	8%	-6%	19*	x	x

Screening results from PubChem.
